ChEMBL document CHEMBL1157539, “Thousands of chemical starting points for antimalarial lead identification” (Nature, 2010)

Legend:
Assay type in all cases: functional
[1] = tested on: Plasmodium falciparum; assay: GSK_TCMDC: Inhibition of Plasmodium falciparum 3D7 in whole red blood cells, using parasite LDH activity as an index of growth. Test compounds present at 2uM
[2] = tested on: Plasmodium falciparum; assay: GSK_TCMDC: Inhibition of Plasmodium falciparum Dd2 in whole red blood cells, using parasite LDH activity as an index of growth. Test compounds present at 2uM
[3] = tested on: HepG2; assay: GSK_TCMDC: Percent inhibition of human HepG2 cell line. Test compounds present at 10uM.

| SMILES | Inhibition [1] | Inhibition [2] | Inhibition [3] |
| --- | --- | --- | --- |
| CCOc1c(Br)cc(Cl)cc1CNCCCNc1nc2ccccc2[nH]1.Cl | 98% | 3% | 27% |
| Cc1ccc2[nH]c(C)c(Br)c(=O)c2c1 | 95% | 84% | 0% |
| CC(C)Oc1cc2c(cc1NS(=O)(=O)c1ccc(-c3ccc(Cl)cc3)cc1)CCN(C)CC2.Cl | 99% | 65% | 100% |
| COc1cc(OC)cc(C(=O)Nc2nc(-c3ccccn3)cs2)c1 | 97% | 72% | 47% |
| O=C(N[C@@H](Cc1ccccc1)[C@H](O)CNCCC(F)(F)F)c1cccc(OCC2CC2)c1 | 98% | 95% | 0% |
| COc1ccc2nccc([C@@H](O)CN3CCC(NCCNc4ccccn4)CC3)c2c1.O=C(O)C(=O)O | 100% | 14% | 18% |
| COc1ccc2nc(-c3ccccc3)cc(NCCCNc3cc(-c4ccccc4)nc4ccc(OC)cc34)c2c1.Cl | 99% | 99% | 100% |
| COc1ccc(-c2csc(NC(=O)CCC(=O)O)n2)cc1OC | 94% | 0% | 63% |
| Cc1cc(NC(=O)[C@H](CC2CCCCC2)Nc2ccc(C#N)c3ccccc23)ccc1F.O=C(O)C(F)(F)F | 100% | 99% | 21% |
| CNS(=O)(=O)c1ccc(NC(=O)c2cc(-c3cccnc3)nc3ccc(Br)cc23)cc1 | 100% | 55% | 9% |
| CC1(C)N=C(N)N=C(N)N1c1ccc(Oc2ccccc2)cc1.Cl | 98% | 3% | 13% |
